In the library only some 3.5% were active in any assay of this set; here they are far more common.
TEAD-YAP inh – TEAD-YAP interaction inhibition; HEK-TIYL cells, TEAD-Gal4/YAP UAS-luciferase luminescence; inhibition, % at 9.12 µM; 1.4% of 640,000 active; AID 1259422; in the data active = inhibition above about 32%;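 note: 0% = median of test compound wells and 100% = reference inhibitor wells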
FBW7 activator – activators of human E3 ligase FBW7; 0.13% of 650,000 active; AlphaScreen FBW7–phospho-cyclin E peptide binding, activator screen; AID 1259310; Q969H0; normalized activity (activation), % at 26.1 µM; in the data active = normalized activity above about 1.9%;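 note: purified mutant Fbw7 with reduced substrate affinity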
MITF inh – blocks human microphthalmia-associated transcription factor; AID 1259374; AlphaScreen MITF homodimerization, bead proximity signal; 0.91% of 650,000 active; O75030; inhibition, % at 2.6 µM; in the data active = inhibition above about 50%;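 note: 0% = vehicle wells with protein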
Target sequence (O75030 whole entry, looked up): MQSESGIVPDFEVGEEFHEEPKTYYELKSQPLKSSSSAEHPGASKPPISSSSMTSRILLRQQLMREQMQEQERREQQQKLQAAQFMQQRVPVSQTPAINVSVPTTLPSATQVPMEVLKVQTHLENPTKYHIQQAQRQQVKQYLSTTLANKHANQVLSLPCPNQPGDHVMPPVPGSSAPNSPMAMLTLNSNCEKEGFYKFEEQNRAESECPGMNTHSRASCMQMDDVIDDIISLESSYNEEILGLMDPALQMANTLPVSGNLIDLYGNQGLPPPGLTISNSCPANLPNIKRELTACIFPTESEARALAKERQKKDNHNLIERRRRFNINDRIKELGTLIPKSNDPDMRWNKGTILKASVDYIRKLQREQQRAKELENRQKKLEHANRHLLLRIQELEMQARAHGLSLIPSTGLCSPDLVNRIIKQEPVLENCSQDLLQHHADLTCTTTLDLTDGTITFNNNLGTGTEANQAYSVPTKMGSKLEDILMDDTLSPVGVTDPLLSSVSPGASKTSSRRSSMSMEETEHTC
GPR151 activ – human GPR151 activation | Q8TDV0 | PathHunter beta-arrestin GPR151 cells, luminescence | activation, % at 11.2 µM | 1% of 650,000 active; in the data active = activation above about 4.9%;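 note: 0% = median of compound wells and 100% = cells with positive control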
Numbers without * were called inactive; ! = not confirmed by another sample.

Screening COc1ccc(S(=O)(=O)c2cc3cccc(OC)c3oc2=O)cc1OC returned TEAD-YAP inh 1, FBW7 activator 0, MITF inh -17 and GPR151 activ 0.
`CCN(CC(=O)Nc1ccccc1C(F)(F)F)S(=O)(=O)c1ccc(C)cc1` gave TEAD-YAP inh 12, FBW7 activator 0, MITF inh 10 and GPR151 activ 2.
For O=[N+]([O-])c1ccc(S(=O)(=O)NCc2ccc(Cl)cc2Cl)cc1 the results were TEAD-YAP inh -6, FBW7 activator 0, MITF inh 4 and GPR151 activ 4.
Cc1ccc(-c2cnc(NC(C)c3ccccc3)nc2)cc1 (configuration not stated) was read as TEAD-YAP inh -33, FBW7 activator 0, MITF inh 9 and GPR151 activ 1.
For Cc1ccc(OCCOCCN2CCN(C)CC2)cc1C the results were TEAD-YAP inh -3, FBW7 activator 0, MITF inh 39 and GPR151 activ 1.
Screening CC(C)CCOc1ccc(/C=N/n2cnnc2)cc1 returned TEAD-YAP inh 1, FBW7 activator 0, MITF inh -1 and GPR151 activ 0.
`COc1ccc(C2=CC(c3ccc(OC)c(OC)c3)n3ncnc3N2)cc1` (configuration not stated) gave TEAD-YAP inh 43*, FBW7 activator 0, MITF inh 12 and GPR151 activ -1.
`O=C1CC(c2ccccc2)CC(O)=C1C=NCc1ccc2c(c1)OCO2` (configuration not stated) gave TEAD-YAP inh 38*, FBW7 activator 0, MITF inh -7 and GPR151 activ 0.
For CCOC(=O)c1c(NC(=O)/C=C/C(N)=O)sc(C)c1C the results were TEAD-YAP inh 45*, FBW7 activator 0, MITF inh 6 and GPR151 activ 1.
Screening CC1CCCCN1Cc1cc(Cl)c2cccnc2c1O (configuration not stated) returned TEAD-YAP inh 73*, FBW7 activator -1, MITF inh 30 and GPR151 activ 1.
For Oc1ccc(CCNc2ccnc(Nc3cnccn3)n2)cc1 the results were TEAD-YAP inh 4, FBW7 activator 0, MITF inh 12 and GPR151 activ 0.
`O=C(O)CC1S/C(=N/N=C/c2cccc([N+](=O)[O-])c2O)NC1=O` (configuration not stated) gave TEAD-YAP inh -8, FBW7 activator -1, MITF inh 91* and GPR151 activ 0.
For COC(=O)C1C(=O)NC(C)C1c1ccc(Cl)cc1 (configuration not stated) the results were TEAD-YAP inh 3, FBW7 activator 1, MITF inh 8 and GPR151 activ 0.
Screening C=CCOC(=O)C1=C(C)OC(N)=C(C#N)C1c1cc2cc(C)ccc2[nH]c1=O (configuration not stated) returned TEAD-YAP inh 59*, FBW7 activator 0, MITF inh 1 and GPR151 activ -1.
`O=C1CCCN1C(=S)C(=S)N1CCCC1=O` gave TEAD-YAP inh 99*, FBW7 activator -2, MITF inh 21 and GPR151 activ 1.
`Cn1c(SCC(=O)N2CCOCC2)nnc1-c1cc(Br)ccc1O` gave TEAD-YAP inh 5, FBW7 activator 0, MITF inh 18 and GPR151 activ -1.
COc1ccc(C=O)cc1COc1ccccc1F was read as TEAD-YAP inh 0, FBW7 activator 2.1*, MITF inh -4 and GPR151 activ 0.
`COc1ccc(-c2csc3ncnc(NCCO)c23)cc1` gave TEAD-YAP inh 38*, FBW7 activator 1, MITF inh -2 and GPR151 activ 2.
O=C1COc2ccc(C(=O)COC(=O)c3cc(O)c(O)c(O)c3)cc2N1 was read as TEAD-YAP inh 2, FBW7 activator 0, MITF inh 82* and GPR151 activ 2.
For O=c1c2ccccc2c2ccccc2c(=O)n1-c1ccc(F)cc1 the results were TEAD-YAP inh -6, FBW7 activator 0, MITF inh -3 and GPR151 activ -2.
For COC(=O)C1=CN(C2CCCCC2)C=C(C(=O)OC)C1c1ccc(C)c([N+](=O)[O-])c1 the results were TEAD-YAP inh -2, FBW7 activator 0, MITF inh -12 and GPR151 activ -1.
Screening CC1Oc2ccc([N+](=O)[O-])cc2N(Cc2ccccc2Cl)C1=O (configuration not stated) returned TEAD-YAP inh -1, FBW7 activator 0, MITF inh -13 and GPR151 activ 0.
Screening C[n+]1c2cc(N)ccc2cc2ccc(N)cc21 (tested in a mixture with another compound) returned TEAD-YAP inh -14, FBW7 activator 0, MITF inh 57* and GPR151 activ -3.
Screening COc1ccccc1NCC(=O)N/N=C/c1ccccc1O returned TEAD-YAP inh 1, FBW7 activator 0, MITF inh 11 and GPR151 activ 0.
For CCCNc1nc(Nc2ccccn2)nc2c1ncn2-c1ccsc1 the results were TEAD-YAP inh 62*, FBW7 activator 0, MITF inh 9 and GPR151 activ -1.
For COc1ccc(CN2CCN(C3CCCC3)CC2)cc1Br the results were TEAD-YAP inh 2, FBW7 activator 0, MITF inh 23 and GPR151 activ -1.
Screening FC(F)(F)c1cccc(-c2cnc3ccc(NCCCN4CCOCC4)nn23)c1 returned TEAD-YAP inh 16, FBW7 activator 1.9*, MITF inh 7 and GPR151 activ 0.
`COc1cc(C=O)ccc1OCc1ccc(C(=O)O)cc1` gave TEAD-YAP inh -7, FBW7 activator 0, MITF inh -13 and GPR151 activ 1.
COC(=O)c1ccc(Nc2cc(C)nc3cc(Cl)ccc23)cc1 was read as TEAD-YAP inh 49*, FBW7 activator 0, MITF inh -2 and GPR151 activ 0.
Cc1cc2nc(C3CCCCN3C(=O)CCc3c(C)noc3C)[nH]c2cc1C (configuration not stated) was read as TEAD-YAP inh 0, FBW7 activator 0, MITF inh -4 and GPR151 activ 0.
Screening COc1ccc(C(=O)Nn2c(SCc3c(F)cccc3Cl)nc3ccccc3c2=O)cc1 returned TEAD-YAP inh 79*, FBW7 activator 0, MITF inh -12 and GPR151 activ 2.
For N[C@@H](Cc1ccc(O)c(O)c1)C(=O)O the results were TEAD-YAP inh 2, FBW7 activator 0, MITF inh 79*! and GPR151 activ -2.
C[n+]1c2cc(N)ccc2cc2ccc(N)cc21 was read as TEAD-YAP inh -1, FBW7 activator 0, MITF inh 52*! and GPR151 activ 0.
Screening COc1ccc(S(=O)(=O)N2CCN(CC(=O)c3ccc(O)c(O)c3)CC2)cc1 returned TEAD-YAP inh -2, FBW7 activator 0, MITF inh 81* and GPR151 activ -2.
For CCOC(=O)c1ccc(NC(=O)c2cc(OC)cc(OC)c2)cc1 the results were TEAD-YAP inh -4, FBW7 activator 0, MITF inh -5 and GPR151 activ -7.

Screens as filed in PubChem.
